Assay results published in PubChem BioAssay.

Each compound was assayed against E3 ubiquitin-protein ligase XIAP (Homo sapiens) (UniProt P98170) (assay: small molecules binding XIAP protein – biophysical, small-molecule microarray, fluorescence 635 nm, primary screen (AID 1181;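 note: score merges 667 nm emission and signal to noise over triplicate slides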)). Settings: higher = more signal.
Chain of E3 ubiquitin-protein ligase XIAP (Homo sapiens) (P98170 whole entry, looked up): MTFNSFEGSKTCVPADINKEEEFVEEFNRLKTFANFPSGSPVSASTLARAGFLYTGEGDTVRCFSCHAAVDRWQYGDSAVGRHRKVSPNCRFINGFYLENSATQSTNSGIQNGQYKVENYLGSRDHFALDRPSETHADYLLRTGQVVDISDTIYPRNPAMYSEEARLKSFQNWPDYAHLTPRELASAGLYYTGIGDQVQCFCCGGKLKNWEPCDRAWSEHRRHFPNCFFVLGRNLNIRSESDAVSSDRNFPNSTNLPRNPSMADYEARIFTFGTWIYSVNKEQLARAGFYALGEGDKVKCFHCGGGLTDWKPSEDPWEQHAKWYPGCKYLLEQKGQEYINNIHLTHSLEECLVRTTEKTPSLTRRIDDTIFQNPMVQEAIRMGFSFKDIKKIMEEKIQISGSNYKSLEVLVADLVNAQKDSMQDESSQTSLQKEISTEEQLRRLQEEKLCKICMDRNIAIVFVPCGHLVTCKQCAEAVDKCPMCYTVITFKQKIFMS
Work on `C=C(COC)/C(=C/C[C@H](OC(C)=O)c1ccccc1OCCO)c1cc(C(=O)OC)ccc1OC` yielded a composite z-score of -0.239.
`C=C(CCCC)/C(=C/C[C@H](OC(=O)c1ccncc1)c1cccc(OCCO)c1)c1cnc2ccccc2c1` gave a composite z-score of 0.291.
`C=C(COC)C(=O)CC[C@@H](OC(C)=O)c1ccccc1OCCO` gave a composite z-score of -0.102.
`COc1ccc(C(O)C2C=CC3C(=O)N(c4ccccc4)C(=O)C3N2Nc2ccc(C#N)cc2)cc1OCc1ccccc1` (configuration not stated) was tested, and the composite z-score was 0.44.
With `CCOC(=O)C1=CC[C@@H](c2ccc(OC)cc2)N(S(=O)(=O)c2ccc(C)cc2)[C@H]1c1ccc(C)cc1` the composite z-score was 0.126.
In the case of `C=C(CCCC)/C(=C/C[C@H](OC(C)=O)c1cccc(OCCO)c1)c1cnc2ccccc2c1`, the composite z-score is reported as -0.0448.
`CC(=O)OCC1C2CC[C@H]3C(OCc4ccc(F)cc4C(F)(F)F)OC[C@]4(C)[C@H]3C2=C(CN4C(=O)OC(C)(C)C)[C@H](C)C1COC(C)=O` (some centres not stated) gave a composite z-score of 0.691.
Work on `CC(C)(C)OC(=O)CC[C@]1(C(=O)NCC(O)CO)N=C(c2ccc(OCCCO)cc2)O[C@H]1c1ccccc1N=[N+]=[N-]` (some centres not stated) yielded a composite z-score of -0.0018.
`COC(=O)[C@@]1(Cc2ccc(F)cc2)[C@H]2c3cc(C(=O)N(C)C)n(CCc4ccc(O)c(O)c4)c3C[C@H]2CN1C(=O)c1ccccc1` showed a composite z-score of 0.122.
`CC[C@@H]1C=C(C(=O)O)[C@H](c2ccc(OC)cc2)N1S(=O)(=O)c1ccc(C)cc1` was tested, and the composite z-score was -0.0286.
`COC(=O)[C@@]1(Cc2ccccc2)N=C(c2ccc(OCCCO)cc2)O[C@H]1c1ccccc1CN=[N+]=[N-]` gave a composite z-score of 0.0549.
For `COc1ccc(C(=O)Nc2cccc(CN3C(=O)[C@@]4(O[C@@H](CC(=O)N5CCC[C@H]5CO)[C@H]([Si](C)(C)c5ccc(OC)cc5)[C@H]4C)c4ccccc43)c2)cc1`, the composite z-score was 0.147.
